Measurements published in PubChem BioAssay (EPA / NIEHS).
Some structures have more than one record in an assay (separate samples or runs), and their calls can disagree. Calls of active or inactive are those of the source. Rule for the calls: active = hit-call score of the fitted dose curve at least 0.9, where 1 is the maximum; inactive = score below 0.9.

Tests used:
[1] = ATG_CRE_CIS: Attagene CIS-FACTORIAL HepG2 Assay for human cAMP Responsive Element (CRE) binding protein 3 (AID 2282926); details: HepG2 CRE cis-reporter, Attagene multiplexed mRNA; actives raise or lower the signal
Summary of the method: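 HepG2 cells transiently transfected with cis-element-driven multiple reporter transcription units; CRE reporter mRNA measured 24 h after dosing by RT-PCR, 6-FAM labelling, HpaI digestion and capillary electrophoresis. Bidirectional fit versus DMSO baseline.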

[2] = target: CCAAT/enhancer-binding protein beta (Homo sapiens) (UniProt P17676); assay: ATG_C_EBP_CIS: Attagene CIS-FACTORIAL HepG2 Assay for human CCAAT/Enhancer Binding Protein (C/EBP) beta (AID 2282927); details: HepG2 Attagene cis-factorial transcription factor reporter; actives raise or lower the signal
Chain of CCAAT/enhancer-binding protein beta (Homo sapiens) (P17676 whole entry, looked up): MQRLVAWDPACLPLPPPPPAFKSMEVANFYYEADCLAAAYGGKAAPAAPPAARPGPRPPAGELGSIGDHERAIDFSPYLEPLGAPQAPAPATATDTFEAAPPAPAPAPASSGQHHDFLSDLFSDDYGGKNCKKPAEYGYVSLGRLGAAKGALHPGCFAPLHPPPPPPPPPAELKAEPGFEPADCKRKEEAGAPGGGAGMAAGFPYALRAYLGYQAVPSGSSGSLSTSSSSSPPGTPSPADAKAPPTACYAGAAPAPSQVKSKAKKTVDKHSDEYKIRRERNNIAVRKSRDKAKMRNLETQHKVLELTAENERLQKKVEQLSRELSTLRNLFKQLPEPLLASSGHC
Summary of the method: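 HepG2, transient MRTU transfection, 24 h treatment. RT-PCR plus CE fluorescence; DMSO negative control, bidirectional fit.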

[3] = ATG_CMV_CIS: Attagene CIS-FACTORIAL HepG2 Assay for human CMV (Internal Marker) (AID 2282928); details: HepG2 CMV promoter reporter, transcription factor profiling; actives raise or lower the signal;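 note: endpoint acts as a background internal control marker rather than a target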
Summary of the method: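 Endogenous transcription factor activity read in HepG2 via transfected cis-promoter reporter units. After 24 h dosing, reporter mRNA measured by RT-PCR/capillary electrophoresis; gain or loss of signal fit relative to DMSO.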

[4] = ATG_DR4_LXR_CIS: Attagene CIS-FACTORIAL HepG2 Assay for human Liver X Receptor (LXR), DR4 submotif (AID 2282929); details: HepG2 Attagene DR4 cis-reporter, mRNA transcription; actives raise or lower the signal
Summary of the method: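 HepG2, transient MRTU transfection, cis-element (DR4) promoter; 24 h compound exposure; total RNA → oligo(dT) RT → PCR → 6-FAM primer extension → HpaI cut → CE. Gain/loss vs DMSO, bidirectional fit.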

[5] = target: Aryl hydrocarbon receptor (Homo sapiens) (UniProt P35869); assay: ATG_Ahr_CIS: Attagene CIS-FACTORIAL HepG2 Assay for human Aryl Hydrocarbon Receptor (Ahr) (AID 2282930); details: HepG2 AhR cis-factorial reporter transcription; actives raise or lower the signal
Chain of Aryl hydrocarbon receptor (Homo sapiens) (P35869 whole entry, looked up): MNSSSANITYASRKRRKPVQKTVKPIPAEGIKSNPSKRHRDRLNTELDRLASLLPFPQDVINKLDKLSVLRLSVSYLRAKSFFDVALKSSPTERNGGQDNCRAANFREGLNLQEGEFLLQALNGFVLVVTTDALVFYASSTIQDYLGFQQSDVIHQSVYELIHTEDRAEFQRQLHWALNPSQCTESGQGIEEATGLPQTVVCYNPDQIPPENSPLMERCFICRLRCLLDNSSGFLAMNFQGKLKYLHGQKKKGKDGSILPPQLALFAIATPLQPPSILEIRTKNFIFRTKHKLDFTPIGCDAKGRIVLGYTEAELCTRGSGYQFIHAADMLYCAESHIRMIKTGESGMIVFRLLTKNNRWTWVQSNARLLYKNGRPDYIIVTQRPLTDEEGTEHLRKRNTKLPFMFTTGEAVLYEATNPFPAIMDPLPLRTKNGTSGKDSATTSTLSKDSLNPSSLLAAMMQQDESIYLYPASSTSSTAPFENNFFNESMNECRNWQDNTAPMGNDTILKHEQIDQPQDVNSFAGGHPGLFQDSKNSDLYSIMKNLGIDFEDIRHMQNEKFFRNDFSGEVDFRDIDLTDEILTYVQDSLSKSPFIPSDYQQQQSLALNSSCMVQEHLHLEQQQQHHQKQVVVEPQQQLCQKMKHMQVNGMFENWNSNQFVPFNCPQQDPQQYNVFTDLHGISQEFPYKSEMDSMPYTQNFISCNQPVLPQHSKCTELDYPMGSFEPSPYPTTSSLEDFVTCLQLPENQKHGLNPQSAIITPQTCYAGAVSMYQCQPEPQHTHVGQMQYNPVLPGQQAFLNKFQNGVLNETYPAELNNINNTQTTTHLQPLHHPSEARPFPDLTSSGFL
Summary of the method: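 Endogenous factor activity is tracked through cis-promoter reporter units transfected into HepG2 cells. Transcript levels at 24 h are read by fluorescent RT-PCR and capillary electrophoresis, with activity in either direction scored relative to DMSO.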

[6] = ATG_AP_1_CIS: Attagene CIS-FACTORIAL HepG2 Assay for human Activator Protein 1 (AP-1) (AID 2282931); details: HepG2 Attagene cis-factorial AP-1 reporter mRNA; actives raise or lower the signal
Summary of the method: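 Transient MRTU transfection of HepG2 → 24 h chemical treatment → RNA isolation, RT-PCR, 6-FAM labelling, HpaI digest → capillary electrophoresis. Fit: bidirectional, DMSO negative control.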

[7] = ATG_AP_2_CIS: Attagene CIS-FACTORIAL HepG2 Assay for human Activator Protein 2 (AP-2) (AID 2282932); details: HepG2 AP-2 cis-reporter, Attagene transcription factor profiling; actives raise or lower the signal
Summary of the method: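 Multiplexed mRNA reporter assay in HepG2: cis-regulated units report endogenous factor activity after 24 h treatment. Fluorescence from capillary electrophoresis of RT-PCR products gives the signal, with DMSO as baseline.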

[8] = ATG_BRE_CIS: Attagene CIS-FACTORIAL HepG2 Assay for human Bone Morphogenetic Protein (BMP) Response Element (BRE) (AID 2282933); details: HepG2 BMP response element reporter, Attagene transcription factor profiling; actives raise or lower the signal
Summary of the method: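 Transient MRTU transfection of human HepG2 liver cells; 24 h compound treatment; total RNA isolated, reverse-transcribed, PCR-amplified, 6-FAM labelled, HpaI-cut, capillary electrophoresis. DMSO = negative control/baseline, bidirectional fit.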

[9] = target: Retinoic acid receptor alpha (Homo sapiens) (UniProt P10276); assay: ATG_DR5_RAR_CIS: Attagene CIS-FACTORIAL HepG2 Assay for human Retinoic Acid Receptor Alpha (RARE), DR5 submotif (AID 2282934); details: HepG2 Attagene cis-factorial RARE DR5 reporter, mRNA; actives raise or lower the signal
Chain of Retinoic acid receptor alpha (Homo sapiens) (P10276 whole entry, looked up): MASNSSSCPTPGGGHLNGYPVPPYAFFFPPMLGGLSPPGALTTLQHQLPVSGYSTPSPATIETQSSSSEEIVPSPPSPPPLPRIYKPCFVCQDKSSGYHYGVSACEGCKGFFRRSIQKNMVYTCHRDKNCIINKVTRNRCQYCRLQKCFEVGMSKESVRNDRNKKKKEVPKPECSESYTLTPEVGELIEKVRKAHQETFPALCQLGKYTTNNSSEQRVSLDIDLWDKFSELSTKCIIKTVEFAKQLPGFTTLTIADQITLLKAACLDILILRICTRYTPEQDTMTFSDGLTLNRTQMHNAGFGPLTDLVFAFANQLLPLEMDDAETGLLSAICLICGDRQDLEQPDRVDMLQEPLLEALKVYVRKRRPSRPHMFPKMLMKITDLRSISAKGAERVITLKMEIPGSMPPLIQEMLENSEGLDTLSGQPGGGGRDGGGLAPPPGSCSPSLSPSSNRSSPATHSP
Summary of the method: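 After 24 h of chemical exposure, transiently transfected HepG2 cells were lysed for total RNA; the DR5-regulated reporter transcript was quantified via RT-PCR and capillary electrophoresis, with activity fitted bidirectionally against DMSO.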

[10] = target: Transcription factor E2F1 (Homo sapiens) (UniProt Q01094); assay: ATG_E2F_CIS: Attagene CIS-FACTORIAL HepG2 Assay for human E2F Transcription Factor 1 (AID 2282935); details: HepG2 Attagene cis-reporter, E2F reporter RNA transcripts; actives raise or lower the signal
Chain of Transcription factor E2F1 (Homo sapiens) (Q01094 whole entry, looked up): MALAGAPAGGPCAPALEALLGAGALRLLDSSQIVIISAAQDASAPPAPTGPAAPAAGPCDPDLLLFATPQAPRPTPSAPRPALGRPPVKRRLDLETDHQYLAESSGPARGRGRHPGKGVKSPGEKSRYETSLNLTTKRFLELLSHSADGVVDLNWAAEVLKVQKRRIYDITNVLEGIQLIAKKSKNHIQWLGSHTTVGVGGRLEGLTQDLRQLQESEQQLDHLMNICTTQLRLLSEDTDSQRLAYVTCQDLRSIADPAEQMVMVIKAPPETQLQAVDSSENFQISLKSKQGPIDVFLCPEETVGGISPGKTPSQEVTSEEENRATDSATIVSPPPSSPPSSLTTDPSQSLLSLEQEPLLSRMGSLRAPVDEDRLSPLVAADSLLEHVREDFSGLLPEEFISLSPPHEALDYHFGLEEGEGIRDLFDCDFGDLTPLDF
Summary of the method: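 Measures reporter transcript levels via RT-PCR with capillary electrophoresis detection in HepG2 cells harboring cis-regulated reporter units; 24 h post-dose; bidirectional curve fitting with DMSO as baseline.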

[11] = ATG_E_Box_CIS: Attagene CIS-FACTORIAL HepG2 Assay for human Enhancer Box (E-box) (AID 2282936); details: HepG2 E-box cis-reporter transcription, actives raise or lower the signal
Summary of the method: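 First, HepG2 cells receive multiple cis-regulated reporter constructs by transient transfection. Next, chemicals are applied for 24 h. Finally, reporter mRNA is quantified via RT-PCR and capillary electrophoresis, with DMSO as baseline.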

[12] = ATG_M_61_CIS: Attagene CIS-FACTORIAL HepG2 Assay for M61 Transcription Factor (Internal Marker) (AID 2282937); details: HepG2 Attagene CIS-FACTORIAL M61 internal marker reporter; actives raise or lower the signal
Summary of the method: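 Human liver HepG2, transient MRTU transfection (cis promoter elements), 24 h compound. Total RNA → oligo(dT) RT → PCR → FAM label → HpaI → CE. Internal background marker; bidirectional fitting, DMSO = baseline.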

[13] = ATG_EGR_CIS: Attagene CIS-FACTORIAL HepG2 Assay for human Early Growth Response 1 (EGR1) (AID 2282938); details: HepG2 Attagene CIS-FACTORIAL EGR reporter mRNA; actives raise or lower the signal
Summary of the method: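 Transient transfection of human HepG2 with multiple cis-regulated reporter units, chemical exposure 24 h, total RNA isolated. Reverse transcription, PCR, fluorescent labelling and capillary electrophoresis quantify reporter transcripts; activity fitted bidirectionally against DMSO.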

[14] = ATG_M_19_CIS: Attagene CIS-FACTORIAL HepG2 Assay for M19 Transcription Factor (Internal Marker) (AID 2282939); details: HepG2 Attagene CIS-FACTORIAL M19 internal marker reporter; actives raise or lower the signal
Summary of the method: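 Transfect HepG2 with MRTU reporter library → dose chemical, 24 h → isolate total RNA, reverse-transcribe with oligo(dT) → PCR, 6-FAM label, HpaI cut (2 h, 37 C) → capillary electrophoresis. Bidirectional fit vs DMSO.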

[15] = ATG_ERE_CIS: Attagene CIS-FACTORIAL HepG2 Assay for Estrogen Response Element (ERE) (AID 2282940); details: HepG2 ERE cis-reporter, Attagene RNA transcript; actives raise or lower the signal
Summary of the method: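 Transient MRTU transfection of human HepG2; cis-element promoters; 24 h dosing; total RNA → RT (oligo dT) → PCR → 6-FAM primer extension → HpaI digest → CE fluorescence. Bidirectional fit, DMSO baseline.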

[16] = ATG_Ets_CIS: Attagene CIS-FACTORIAL HepG2 Assay for human Erythroblast Transformation Specific (ETS) (AID 2282941); details: HepG2 ETS cis-reporter transcription, actives raise or lower the signal
Summary of the method: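 Steps: transfect HepG2 with multiple reporter units; treat compound 24 h; isolate RNA, DNase-treat, reverse-transcribe; PCR-amplify, label with 6-FAM, digest with HpaI; separate by capillary electrophoresis. Activity fitted both directions versus DMSO.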

[17] = target: Hepatocyte nuclear factor 3-beta (Homo sapiens) (UniProt Q9Y261); assay: ATG_FoxA2_CIS: Attagene CIS-FACTORIAL HepG2 Assay for human Forkhead box A2 (FOXA2) (AID 2282942); details: HepG2 cis-reporter transcription factor activity, 24 h; actives raise or lower the signal
Chain of Hepatocyte nuclear factor 3-beta (Homo sapiens) (Q9Y261 whole entry, looked up): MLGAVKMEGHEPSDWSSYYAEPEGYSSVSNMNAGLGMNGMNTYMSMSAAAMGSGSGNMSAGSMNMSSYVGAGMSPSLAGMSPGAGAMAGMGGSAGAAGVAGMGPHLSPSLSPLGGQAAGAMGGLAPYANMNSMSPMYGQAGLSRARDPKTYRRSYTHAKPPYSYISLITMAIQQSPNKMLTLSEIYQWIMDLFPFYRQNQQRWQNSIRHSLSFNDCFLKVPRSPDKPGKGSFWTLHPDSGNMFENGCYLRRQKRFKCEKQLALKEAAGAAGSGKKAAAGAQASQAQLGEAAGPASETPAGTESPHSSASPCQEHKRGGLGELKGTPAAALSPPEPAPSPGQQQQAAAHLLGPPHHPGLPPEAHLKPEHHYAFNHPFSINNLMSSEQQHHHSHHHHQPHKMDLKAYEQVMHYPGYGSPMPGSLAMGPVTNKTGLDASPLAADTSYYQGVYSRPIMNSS
Summary of the method: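 Transient MRTU transfection of HepG2 liver cells; 24 h treatment; total RNA → oligo(dT) RT → PCR → FAM primer extension → HpaI cut → CE. Bidirectional fit vs DMSO.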

[18] = ATG_FoxO_CIS: Attagene CIS-FACTORIAL HepG2 Assay for human Forkhead box O (FoxO) (AID 2282943); details: HepG2 Attagene cis-reporter, FoxO element, mRNA; actives raise or lower the signal
Summary of the method: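 Transfected HepG2 reporter cells exposed to test chemical for 24 h; reporter RNA measured by reverse transcription, PCR and fluorescent capillary electrophoresis; curves fitted for increases and decreases against DMSO.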

[19] = ATG_GATA_CIS: Attagene CIS-FACTORIAL HepG2 Assay for human GATA Binding Protein (AID 2282944); details: HepG2 GATA cis-element reporter, Attagene multiplex mRNA; actives raise or lower the signal
Summary of the method: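 Transient MRTU transfection, HepG2, 24 h compound exposure. Total RNA → oligo(dT) RT → PCR → 6-FAM primer extension → HpaI cut → CE. Bidirectional fit vs DMSO.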

[20] = APR_HepG2_NuclearSize_72hr: Apredica 72-hour HepG2 Assay for Nuclear Size (AID 2282925); details: high-content imaging, actives raise or lower the signal
Summary of the method: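 HepG2 cells dosed 72 h at 0.39–200 uM (10 concentrations, duplicate) in 0.5% v/v DMSO final. Fixed, Hoechst 33342-stained nuclei imaged; nuclear diameter measured by automated image analysis. Bidirectional fit versus DMSO.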

Measured: AC50

[O-]/[N+](=N\O)c1ccccc1
active: [5] 4.26 µM | [15] 27.7 µM
not listed: [20]
inactive: all other assays above

C=C(C)CCCC(C)CCO (stereo not drawn)
not listed: [10] | [16] | [20]
inactive: all other assays above

O=S(=O)(O)CCCN1CCOCC1
not listed: [20]
inactive: all other assays above

CCO[Si](CC)(OCC)OCC
active: [4] 155 µM
not listed: [9] | [20]
inactive: all other assays above

CCOC(=O)C=Cc1ccccc1
not listed: [16] | [20]
inactive: all other assays above

O=C(O)c1cccc(Cl)n1
not listed: [20]
inactive: all other assays above

CCOc1ccc(NC(C)=O)cc1
not listed: [9] | [20]
inactive: all other assays above

O=C1OC2(c3ccc(O)cc3Oc3cc(O)ccc32)c2ccccc21
active: [5] 25.9 µM
not listed: [9] | [20]
inactive: all other assays above

CCCC1CCC(=O)CC1
active: [5] 44.4 µM
not listed: [9] | [20]
inactive: all other assays above

CC(C)(C)c1cccc(O)c1
not listed: [20]
inactive: all other assays above

CC(C)OB(OC(C)C)OC(C)C
not listed: [9] | [20]
inactive: all other assays above

CC/C(=C(\c1ccccc1)c1ccc(OCCN(C)C)cc1)c1ccccc1
active: [20] 119 µM
inactive: [20] | [1] | [4] | [5] | [6] | [7] | [9] | [10] | [11] | [12] | [13] | [14] | [16] | [17] | [18] | [19]

CC(=O)CC(C)(C)C1CCCCC1
not listed: [20]
inactive: all other assays above

O=Cc1ccccc1O
active: [5] 48.5 µM | [15] 25.2 µM
not listed: [9] | [20]
inactive: all other assays above

CCOC(=O)CCCCCCCCC(=O)OCC
not listed: [16] | [20]
inactive: all other assays above
